In PubChem BioAssay (Tox21):
Results filed as inconclusive are left out. Activity calls are given as the source filed them. Unless noted, calls follow the shape of the dose curve; as a rule, active = well fitted curve in the direction sought with a large enough effect in the repeat runs; inconclusive = weak or mixed curves; inactive = no such curve, though single readings can be large; an effect the other way counts as inactive or inconclusive.

Columns and labels:
[1] = biological target: Estrogen receptor beta (Homo sapiens) (UniProt Q92731); assay: qHTS assay to identify small molecule agonists of the estrogen receptor beta (ER-beta) signaling pathway (AID 1259377; active = well fitted activation curve with a large enough effect in the signal ratio in the repeat runs, not every such curve was filed as active; the % refers to the signal ratio)
Sequence of Estrogen receptor beta (Homo sapiens) (Q92731 whole entry, looked up): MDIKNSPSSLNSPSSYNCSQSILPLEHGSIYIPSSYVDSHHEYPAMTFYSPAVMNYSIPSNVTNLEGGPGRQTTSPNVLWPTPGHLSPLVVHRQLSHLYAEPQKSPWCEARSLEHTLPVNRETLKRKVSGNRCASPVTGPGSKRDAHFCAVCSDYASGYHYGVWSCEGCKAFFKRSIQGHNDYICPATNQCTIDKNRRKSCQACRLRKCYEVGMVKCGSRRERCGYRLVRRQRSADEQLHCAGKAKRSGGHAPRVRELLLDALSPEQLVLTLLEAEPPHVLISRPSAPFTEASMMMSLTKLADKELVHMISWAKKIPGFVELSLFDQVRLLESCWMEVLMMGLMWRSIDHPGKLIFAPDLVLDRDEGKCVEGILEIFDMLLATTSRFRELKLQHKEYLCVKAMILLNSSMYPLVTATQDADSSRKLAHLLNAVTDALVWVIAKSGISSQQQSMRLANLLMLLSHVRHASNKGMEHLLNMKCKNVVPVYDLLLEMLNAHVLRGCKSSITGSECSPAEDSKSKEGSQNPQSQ
Summary of the method: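 Read-out: beta-lactamase FRET fluorescence. Cell line: ER-beta-UAS-bla HEK293T in 2% charcoal-stripped FBS. Exposure: 16 hr at 37C. Substrate step: 2 h at room temperature.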

[2] = biological target: Estrogen receptor beta (Homo sapiens) (UniProt Q92731); assay: qHTS assay to identify small molecule antagonists of the estrogen receptor beta (ER-beta) signaling pathway (AID 1259378; active = well fitted inhibition curve with a large enough effect in the signal ratio in the repeat runs, not every such curve was filed as active; the % refers to the signal ratio)
Summary of the method: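 ER-beta-UAS-bla HEK293T cells in 2% charcoal-stripped FBS medium treated with compound plus 1nM final 17-beta-estradiol for 16 hr at 37C. Beta-lactamase reporter read by FRET substrate fluorescence after 2 hours at room temperature.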

[3] = qHTS assay to identify small molecule agonists of the androgen receptor (AR) signaling pathway in the presence of an antagonist - cell viability counter screen (AID 1259379);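 also: MDA-kb2 human breast cancer cells carrying an MMTV luciferase reporter; series mostly up to about 92 µM; nearly all actives have a fitted effect of over 25% in size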
Summary of the method: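 Seed MDA-kb2 at 3,000 cells/well; incubate 5 hr, 37C, 0% CO2. Add nilutamide to 3.0uM final, then pin compounds at 15 concentrations. Incubate 16 hr. Add CellTiter-Fluor at 15 hr, read fluorescence after 1 hr.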

[4] = qHTS assay to identify small molecule agonists of the estrogen receptor beta (ER-beta) signaling pathway - cell viability counter screen (AID 1259380); also: nearly all actives have a fitted effect of over 30% in size
Summary of the method: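 CellTiter-Glo read, 30 min RT, same wells as bla assay; cells ER-beta-UAS-bla HEK293T; 16 hr compound, 37C; medium 2% charcoal-stripped FBS.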

[5] = biological target: Androgen receptor (Homo sapiens) (UniProt P10275); assay: qHTS assay to identify small molecule agonists of the androgen receptor (AR) signaling pathway in the presence of an antagonist (AID 1259381; calls by dose curve; also: nearly all actives have a fitted effect of over 15% in size)
Sequence of Androgen receptor (Homo sapiens) (P10275 whole entry, looked up): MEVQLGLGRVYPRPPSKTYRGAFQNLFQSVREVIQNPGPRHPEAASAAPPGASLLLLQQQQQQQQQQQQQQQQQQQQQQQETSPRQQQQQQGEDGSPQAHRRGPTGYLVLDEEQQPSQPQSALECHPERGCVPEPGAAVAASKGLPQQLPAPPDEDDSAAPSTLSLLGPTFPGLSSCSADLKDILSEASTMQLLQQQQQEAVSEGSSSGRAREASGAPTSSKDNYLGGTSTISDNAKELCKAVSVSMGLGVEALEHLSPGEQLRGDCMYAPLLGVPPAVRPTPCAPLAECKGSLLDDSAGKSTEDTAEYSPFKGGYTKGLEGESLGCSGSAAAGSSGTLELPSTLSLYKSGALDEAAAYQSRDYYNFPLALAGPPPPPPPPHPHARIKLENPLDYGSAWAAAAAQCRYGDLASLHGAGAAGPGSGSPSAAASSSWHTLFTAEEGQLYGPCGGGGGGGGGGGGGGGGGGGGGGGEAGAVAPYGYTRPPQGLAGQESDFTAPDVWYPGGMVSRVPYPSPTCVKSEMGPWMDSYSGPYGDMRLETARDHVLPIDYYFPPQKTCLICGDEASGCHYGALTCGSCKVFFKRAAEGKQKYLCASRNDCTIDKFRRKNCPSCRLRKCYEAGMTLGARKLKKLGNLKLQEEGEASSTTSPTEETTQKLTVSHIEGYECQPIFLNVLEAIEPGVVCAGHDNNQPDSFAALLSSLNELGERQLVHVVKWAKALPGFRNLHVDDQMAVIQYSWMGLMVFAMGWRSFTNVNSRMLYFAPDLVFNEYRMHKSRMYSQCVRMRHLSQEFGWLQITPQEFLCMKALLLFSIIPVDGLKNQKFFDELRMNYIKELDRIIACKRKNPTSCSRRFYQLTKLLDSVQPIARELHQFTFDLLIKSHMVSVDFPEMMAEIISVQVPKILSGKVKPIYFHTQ
Summary of the method: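 Test compounds at 15 concentrations were incubated for 16hr with MDA-kb2 reporter cells in presence of 3.0uM nilutamide (final). Signal: ONE-Glo luciferase luminescence.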

[6] = qHTS assay to identify small molecule antagonists of the estrogen receptor beta (ER-beta) signaling pathway - cell viability counter screen (AID 1259382); also: series mostly up to about 92 µM; nearly all actives have a fitted effect of over 55% in size
Summary of the method: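 In this multiplexed counter screen, cells were seeded at 2,000 per well in medium with 2% charcoal-stripped FBS and incubated 6 hr before compound and 1nM final E2 were added. Sixteen hours later, ATP-based luminescence reported viability.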

[7] = biological target: Estrogen receptor (Homo sapiens) (UniProt P03372); assay: qHTS assay to identify small molecule agonists of the estrogen receptor alpha (ER-alpha) signaling pathway in the presence of an antagonist (AID 1259383; calls by dose curve; also: top concentration of the series differs between compounds; nearly all actives have a fitted effect of over 15% in size)
Sequence of Estrogen receptor (Homo sapiens) (P03372 whole entry, looked up): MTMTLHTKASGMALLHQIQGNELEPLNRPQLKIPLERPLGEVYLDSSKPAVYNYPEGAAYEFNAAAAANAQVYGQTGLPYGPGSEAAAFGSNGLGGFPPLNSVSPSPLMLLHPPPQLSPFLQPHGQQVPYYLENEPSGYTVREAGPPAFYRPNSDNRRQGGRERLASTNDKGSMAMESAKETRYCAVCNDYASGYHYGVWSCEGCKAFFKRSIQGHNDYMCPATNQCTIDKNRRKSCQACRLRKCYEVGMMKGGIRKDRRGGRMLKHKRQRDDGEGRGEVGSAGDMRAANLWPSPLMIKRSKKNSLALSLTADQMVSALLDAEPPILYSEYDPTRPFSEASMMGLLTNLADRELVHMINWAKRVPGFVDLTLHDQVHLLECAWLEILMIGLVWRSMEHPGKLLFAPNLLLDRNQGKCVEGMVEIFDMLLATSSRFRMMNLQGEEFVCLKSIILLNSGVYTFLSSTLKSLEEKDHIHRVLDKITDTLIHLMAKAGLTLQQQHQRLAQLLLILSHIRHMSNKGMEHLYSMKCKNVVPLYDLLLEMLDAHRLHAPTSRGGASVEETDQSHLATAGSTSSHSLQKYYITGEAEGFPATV
Summary of the method: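 Stably transfected VM7Luc4E2 reporter cells, kept 5 days in charcoal-stripped serum, received ICI-182,780 at 10.0nM final before compound addition. Following 22hr incubation at 37C and 5% CO2, luciferase signal was read by luminescence.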

[8] = qHTS assay to identify small molecule agonists or antagonists of the thyroid stimulating hormone receptor (TSHR) signaling pathway - wild type cell line counter screen (AID 1259384; calls by dose curve)
Summary of the method: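 Wild-type Hek293 cells, 800/well, 18 h at 37C, then compound with Ro20-1724 for 30 min RT. cAMP by HTRF (cAMP-d2/anti-cAMP cryptate), 1 h RT, fluorescence read. 15 concentrations, triplicates.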

[9] = biological target: Thyrotropin receptor (Homo sapiens) (UniProt P16473); assay: qHTS assay to identify small molecule antagonists of the thyroid stimulating hormone receptor (TSHR) signaling pathway (AID 1259385; calls by dose curve; also: nearly all actives have a fitted effect of over 20% in size)
Sequence of Thyrotropin receptor (Homo sapiens) (P16473 whole entry, looked up): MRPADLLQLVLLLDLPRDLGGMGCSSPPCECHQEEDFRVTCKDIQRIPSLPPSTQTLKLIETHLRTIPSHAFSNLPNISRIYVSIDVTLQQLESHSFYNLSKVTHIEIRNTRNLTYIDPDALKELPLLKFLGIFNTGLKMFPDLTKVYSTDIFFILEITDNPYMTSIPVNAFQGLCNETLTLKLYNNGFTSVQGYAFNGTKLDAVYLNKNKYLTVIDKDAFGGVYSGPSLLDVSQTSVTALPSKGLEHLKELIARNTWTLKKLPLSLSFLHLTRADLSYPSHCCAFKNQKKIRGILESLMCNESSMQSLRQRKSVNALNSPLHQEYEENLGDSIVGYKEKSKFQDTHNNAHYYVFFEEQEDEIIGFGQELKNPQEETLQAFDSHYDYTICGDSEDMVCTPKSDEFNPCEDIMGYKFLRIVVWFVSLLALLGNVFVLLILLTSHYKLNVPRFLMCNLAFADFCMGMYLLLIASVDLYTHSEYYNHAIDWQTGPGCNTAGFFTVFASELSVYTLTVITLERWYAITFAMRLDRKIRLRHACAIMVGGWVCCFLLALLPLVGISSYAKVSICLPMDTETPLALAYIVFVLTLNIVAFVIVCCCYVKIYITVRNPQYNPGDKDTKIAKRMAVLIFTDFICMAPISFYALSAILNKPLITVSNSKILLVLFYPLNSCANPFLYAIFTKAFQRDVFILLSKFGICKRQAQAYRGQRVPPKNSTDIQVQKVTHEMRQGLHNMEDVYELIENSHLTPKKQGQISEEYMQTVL
Summary of the method: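 TSHR-HEK293 cells (800/well) plated 18 h, then compounds with Ro20-1724 and TSH at 1.5 ng/mL final, 30 min at room temperature. cAMP quantified by HTRF (cAMP-d2/anti-cAMP-cryptate, 1 h); 15 concentrations in triplicate.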

[10] = biological target: Progesterone receptor (Homo sapiens) (UniProt P06401); assay: qHTS assay to identify small molecule agonists of the progesterone receptor (PR) signaling pathway (AID 1346784; calls by dose curve; also: nearly all actives have a fitted effect of over 30% in size)
Sequence of Progesterone receptor (Homo sapiens) (P06401 whole entry, looked up): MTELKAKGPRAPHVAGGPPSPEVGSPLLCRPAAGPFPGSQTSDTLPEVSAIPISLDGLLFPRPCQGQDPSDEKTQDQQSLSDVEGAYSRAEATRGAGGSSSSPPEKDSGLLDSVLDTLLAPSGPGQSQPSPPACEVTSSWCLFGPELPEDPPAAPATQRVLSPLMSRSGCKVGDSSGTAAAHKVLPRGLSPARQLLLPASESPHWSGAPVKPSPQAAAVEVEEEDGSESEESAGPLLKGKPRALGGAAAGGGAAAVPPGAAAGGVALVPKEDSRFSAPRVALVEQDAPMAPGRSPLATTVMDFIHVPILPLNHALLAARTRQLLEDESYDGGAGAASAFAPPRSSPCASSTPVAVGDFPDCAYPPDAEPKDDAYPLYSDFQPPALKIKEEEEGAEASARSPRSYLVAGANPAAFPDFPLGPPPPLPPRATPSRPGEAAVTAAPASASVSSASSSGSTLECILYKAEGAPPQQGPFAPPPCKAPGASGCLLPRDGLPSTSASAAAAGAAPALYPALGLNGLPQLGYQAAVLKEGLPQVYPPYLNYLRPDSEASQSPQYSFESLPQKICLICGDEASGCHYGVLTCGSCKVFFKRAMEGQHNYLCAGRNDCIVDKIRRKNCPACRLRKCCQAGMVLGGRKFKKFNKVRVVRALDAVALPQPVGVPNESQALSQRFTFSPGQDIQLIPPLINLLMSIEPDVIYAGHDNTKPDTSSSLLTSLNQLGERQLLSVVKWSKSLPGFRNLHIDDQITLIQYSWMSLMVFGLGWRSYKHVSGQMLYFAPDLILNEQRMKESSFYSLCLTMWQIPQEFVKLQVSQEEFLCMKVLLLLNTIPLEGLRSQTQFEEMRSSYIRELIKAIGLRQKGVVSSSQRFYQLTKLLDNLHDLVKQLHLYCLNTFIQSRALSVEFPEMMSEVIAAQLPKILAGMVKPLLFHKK
Summary of the method: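 Compounds were tested for PR agonism in HEK 293T cells bearing a beta-lactamase gene under UAS control. Treatment lasted 16 hr at 37C; signal came from fluorescence of a FRET substrate.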

[11] = biological target: Progesterone receptor (Homo sapiens) (UniProt P06401); assay: qHTS assay to identify small molecule antagonists of the progesterone receptor (PR) signaling pathway (AID 1346795; active = well fitted inhibition curve with a large enough effect in the signal ratio in the repeat runs, not every such curve was filed as active; the % refers to the signal ratio)
Summary of the method: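 In HEK293T cells bearing the PR-UAS-bla reporter, compound effects on promegestone-driven (1 nM) beta-lactamase expression are assessed after 16 hr using a fluorescent FRET substrate incubated 2 hr at room temperature.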

[12] = qHTS assay to identify small molecule antagonists of the TGF-beta/Smad signaling pathway - cell viability counter screen (AID 1346824); also: nearly all actives have a fitted effect of over 50% in size
Summary of the method: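 SBE-bla HEK 293T cells, incubated overnight, then compound plus 0.25 ng/mL TGF-beta1 (stock added) for 5 hr at 37 C. Viability was read in the same wells by CellTiter-Glo luminescence after 30 min at room temperature.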

[13] = qHTS assay to identify small molecule agonists of the TGF-beta/Smad signaling pathway - cell viability counter screen (AID 1346829); also: top concentration of the series differs between compounds; nearly all actives have a fitted effect of over 45% in size
Summary of the method: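 Luminescence from CellTiter-Glo, read after a 30 min room-temperature incubation, gives cell viability of SBE-bla HEK 293T cells treated 5 hr with compounds at 37 C.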

[14] = qHTS assay to identify small molecule agonists of the TGF-beta/Smad signaling pathway (AID 1346859; active = well fitted activation curve with a large enough effect in the signal ratio in the repeat runs, not every such curve was filed as active; the % refers to the signal ratio; also: series mostly up to about 77 µM)
Summary of the method: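 Each well held 4,000 SBE-bla HEK 293T cells incubated overnight before compound addition; 5 hr later the cleavable FRET substrate went on for 2 hr at room temperature, and fluorescence was read at two emissions.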

[15] = biological target: Thyrotropin-releasing hormone receptor (Homo sapiens) (UniProt P34981); assay: qHTS assay to identify small molecule antagonists of the thyrotropin-releasing hormone receptor (TRHR) signaling pathway (AID 1346877; active = well fitted inhibition curve with a large enough effect in the repeat runs, not every such curve was filed as active; also: series mostly up to about 51 µM)
Sequence of Thyrotropin-releasing hormone receptor (Homo sapiens) (P34981 whole entry, looked up): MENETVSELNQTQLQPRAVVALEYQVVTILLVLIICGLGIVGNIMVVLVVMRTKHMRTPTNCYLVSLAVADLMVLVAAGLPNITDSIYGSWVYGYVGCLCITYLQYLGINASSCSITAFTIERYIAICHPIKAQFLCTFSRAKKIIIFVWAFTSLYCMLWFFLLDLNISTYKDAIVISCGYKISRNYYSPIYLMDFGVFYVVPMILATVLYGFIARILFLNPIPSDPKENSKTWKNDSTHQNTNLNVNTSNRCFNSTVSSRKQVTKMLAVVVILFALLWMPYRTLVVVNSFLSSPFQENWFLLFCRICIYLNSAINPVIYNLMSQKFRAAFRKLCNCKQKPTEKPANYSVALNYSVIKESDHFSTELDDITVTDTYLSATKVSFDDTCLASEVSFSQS
Summary of the method: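 Following an 18 h incubation at 37 °C and a 2 h calcium dye load, TRHR-HEK293 cells were exposed to compound (5 min, room temperature) and challenged with TRH, 1 nM final.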

[16] = biological target: Thyrotropin-releasing hormone receptor (Homo sapiens) (UniProt P34981); assay: qHTS assay to identify small molecule agonists of the thyrotropin-releasing hormone receptor (TRHR) signaling pathway (AID 1346891; calls by dose curve; also: series mostly up to about 58 µM)
Summary of the method: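 Screening of agonists relied on calcium signalling in HEK293 cells expressing human TRHR: dye loading 2 h at 37 °C preceded compound addition and a 3-min fluorescence time course.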

[17] = qHTS assay to identify small molecule agonists of the estrogen receptor alpha (ER-alpha) signaling pathway in the presence of an antagonist - cell viability counter screen (AID 1259386);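 also: series mostly up to about 92 µM; cells exposed to compounds for 22 h at 37 °C before the viability read; nearly all actives have a fitted effect of over 30% in size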
Summary of the method: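 Viability counter screen using VM7Luc4E2 (full-length ER-alpha, four ERE-luciferase). The cells were treated with compounds alongside ICI-182,780 10.0nM for 22hr, and live-cell protease fluorescence was quantified with CellTiter-Fluor.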

[18] = qHTS assay to identify small molecule antagonists of the progesterone receptor (PR) signaling pathway - cell viability counter screen (AID 1346798); also: series mostly up to about 92 µM; nearly all actives have a fitted effect of over 50% in size
Summary of the method: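 Following a 4 hr attachment, PR-UAS-bla HEK293T cells in charcoal-stripped FBS medium were exposed to compounds with R5020 for 16 hr; CellTiter-Glo was added and luminescence read after 30 min at room temperature.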

[19] = qHTS assay to identify small molecule agonists of the progesterone receptor (PR) signaling pathway - cell viability counter screen (AID 1346799; calls by dose curve; also: nearly all actives have a fitted effect of over 45% in size)
Summary of the method: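 Here, 3,000 PR-UAS-bla HEK293T cells per well were treated with compounds for 16 hr after a 6 hr preincubation at 37C and 5% CO2; cell viability is the CellTiter-Glo luminescence signal.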

[20] = Human pregnane X receptor (PXR) small molecule agonists, qHTS cell viability counter screen (AID 1346977); also: nearly all actives have a fitted effect of over 50% in size
Summary of the method: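 Tox21 qHTS format; PXR-Luc HepG2, 2,000/well, charcoal-stripped FBS 5%. Cpd exposure 24hr. Read: CellTiter-Fluor fluorescence, multiplexed with luciferase.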
% is scaled to controls: 0 for no effect and ±100 for the full control effect.

CC(C)(C)c1n[nH]c(=O)n(N)c1=O
inactive: Potency [1] | Potency [2] | Potency [3] | Potency [4] | Potency [5] | Potency [6] | Potency [7] | outcome [8] | Potency [9] | outcome [10] | Potency [11] | Potency [12] | Potency [13] | Potency [14] | Potency [15] | Potency [16]

C=CC(C)(CCC=C(C)C)OC(=O)/C=C/c1ccccc1 (stereo unspecified)
inactive: Potency [1] | Potency [2] | Potency [3] | Potency [4] | Potency [5] | Potency [6] | Potency [7] | outcome [8] | Potency [17] | outcome [10] | Potency [18] | Potency [19] | Potency [12] | Potency [13] | Potency [14] | Potency [15] | Potency [16] | Potency [20]

O=CC1CC1
inactive: Potency [1] | Potency [2] | Potency [3] | Potency [4] | Potency [5] | Potency [6] | Potency [7] | outcome [8] | Potency [17] | outcome [10] | Potency [11] | Potency [18] | Potency [19] | Potency [12] | Potency [14] | Potency [16] | Potency [20]

CCCC(=O)OCC(COC(=O)CCC)OC(=O)CCC
inactive: Potency [1] | Potency [2] | Potency [3] | Potency [4] | Potency [5] | Potency [6] | Potency [7] | outcome [8] | Potency [9] | Potency [17] | outcome [10] | Potency [11] | Potency [12] | Potency [13] | Potency [14] | Potency [15] | Potency [16] | Potency [20]

C=C/C=C/C=C/CCCCC
inactive: activation [1] -0.263% [at 19 µM] | activity, negative = inhibition [2] -14.6% [at 19 µM] | activity change, negative = cytotoxicity [3] 1.29% [at 19 µM] | activity change, negative = cytotoxicity [4] -7.99% [at 19 µM] | activation [5] 5.43% [at 19 µM] | activity change, negative = cytotoxicity [6] 0.024% [at 19 µM] | activation [7] -1.21% [at 19 µM] | cAMP activity change [8] 0.413% [at 18.9 µM] | activity change, negative = inhibition [9] 1.23% [at 19 µM] | activity change, negative = cytotoxicity [17] -2.67% [at 19 µM] | activation [10] -1.1% [at 19 µM] | activity change, negative = cytotoxicity [18] 13.8% [at 18.9 µM] | activity change, negative = cytotoxicity [19] -2.82% [at 19 µM] | viability change, negative = cytotoxic [12] -6.86% [at 15.8 µM] | activity change, negative = cytotoxicity [13] -1.35% [at 15.8 µM] | activation [14] -2.28% [at 15.8 µM] | activity change, negative = cytotoxicity [20] 3.3% [at 19 µM]

COc1ccccc1C=O
inactive: Potency [1] | Potency [2] | Potency [3] | Potency [4] | Potency [5] | Potency [6] | Potency [7] | outcome [8] | Potency [9] | Potency [17] | outcome [10] | Potency [11] | Potency [18] | Potency [19] | Potency [12] | Potency [13] | Potency [14] | Potency [20]

CC1CCCCC1
inactive: Potency [1] | Potency [2] | Potency [3] | Potency [4] | Potency [5] | Potency [6] | Potency [7] | outcome [8] | Potency [17] | outcome [10] | Potency [11] | Potency [18] | Potency [19] | Potency [12] | Potency [13] | Potency [14] | Potency [20]
